Assay [1] can be described thus: qHTS profiling of the MIPE4 collection as inhibitors of Plasmodium falciparum (3D7) proliferation (AID 743344).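 Note: scaled between DMSO vehicle wells and 0.29 µM artemisinin as full inhibition.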 The conditions noted are these: P. falciparum 3D7 in erythrocytes, SYBR Green DNA fluorescence, 72 h; at 28.5 µM. The method in brief: (§1)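 Parasite DNA was quantified by SYBR Green I fluorescence (ex 485, em 535 nm) after overnight lysis in saponin/Triton buffer at room temperature. Cultures at 0.3% parasitemia and 2.5% hematocrit were first exposed to compound for 72 h at 37 C; signals were normalised to artemisinin (0.29 uM) and vehicle wells.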
(In general: In qHTS, concentration-response curves come from the screen itself.)

A short description of assay [2]: qHTS profiling of the MIPE4 collection as inhibitors of Plasmodium falciparum (DD2) proliferation (AID 743345). Particulars: P. falciparum Dd2 in erythrocytes, SYBR Green DNA, 72 h; at 28.5 µM unless noted. The method in brief:
as §1

Assay [3] in a line: qHTS profiling of the MIPE4 collection as inhibitors of Plasmodium falciparum (DD2) proliferation (Rep 2) (AID 743346). Particulars: P. falciparum Dd2 in erythrocytes, SYBR Green DNA, 72 h; at 28.5 µM. The method in brief: as §1
Assay [4] can be described thus: qHTS profiling of the MIPE4 collection as inhibitors of Plasmodium falciparum (HB3) proliferation (AID 743347).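 Note: plate controls were DMSO vehicle wells for no effect and artemisinin wells for full effect.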 Particulars: P. falciparum HB3 in erythrocytes, SYBR Green DNA, 72 h; at 28.5 µM. The method in brief:
as §1

Assay [5] can be described thus: qHTS Assay for Identifying Gametocytocidal Compounds (AID 743244; active = well fitted curve in the direction sought with a large enough effect; an effect the other way counts as inactive or inconclusive; note: potency is the fitted concentration of half-maximal effect;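 for max response: % is set by controls: 0 for no effect and ±100 for the full control effect; actives lower the fluorescent signal which means gametocytes are killed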). Particulars: P. falciparum 3D7 stage III-V gametocytes, alamarBlue, 72 h; max response: stronger effect = lower value. The method in brief: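 Late gametocytes (III–V), P. falciparum 3D7; 72 h drug, then 24 h alamarBlue; resazurin reduction read by fluorescence.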
The nature of assay [6]: qHTS profiling for inhibitors of Plasmodium falciparum (3D7) proliferation (AID 743322).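 Note: infected erythrocytes exposed to compound for 72 h before lysis; 100% = DMSO vehicle wells and 0% = 0.29 µM artemisinin.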 Particulars: P. falciparum 3D7 proliferation; at 28.7 µM (top of the series) unless noted. The method in brief: as §1
The nature of assay [7]: qHTS profiling for inhibitors of Plasmodium falciparum (DD2) proliferation (AID 743323). The conditions noted are these: lower = more inhibition; at 28.7 µM (top of the series) unless noted. The method in brief:
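SYBR Green fluorescence (ex 485, em 535 nm) of lysed cultures gives parasite DNA content; wells normalized to artemisinin (0.29 uM) and DMSO controls. Infected red cells: 0.3% parasitemia, 2.5% hematocrit, 72 h, 37 C.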

A short description of assay [8]: qHTS profiling for inhibitors of Plasmodium falciparum (HB3) proliferation (AID 743324; active = well fitted curve in the direction sought with a large enough effect; an effect the other way counts as inactive or inconclusive;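 note: 100% = DMSO vehicle wells and 0% = artemisinin-treated control wells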). Particulars: Plasmodium falciparum HB3 blood-stage proliferation; at 28.7 µM (top of the series) unless noted. The method in brief: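 SYBR Green fluorescence (485 ex/535 em) of lysed cultures, incubated overnight at room temperature in the dark, quantifies parasite DNA. Infected erythrocytes at 0.3% parasitemia and 2.5% hematocrit were exposed 72 h; values normalized to DMSO and 0.29 uM artemisinin controls.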

Inconclusive results are not listed. Activity calls are given as the source filed them. Unless noted, the rule behind the calls is not given here.

In assay [1], `CN1CCN(c2ccc([N+](=O)[O-])c3no[n+]([O-])c23)CC1` came in with a parasite growth, % of DMSO control of 77.4%. The parasite growth remaining, % of DMSO control (lower = more inhibition) in assay [2] is 95.3%. Moreover, the parasite growth, % of control (lower = inhibition) in assay [3] turned out to be 86.4%. In assay [4], this compound returned a growth, % of control of 99.7%.

In turn, `O=S(=O)(F)Cc1ccccc1` came in with a parasite growth, % of DMSO control in assay [1] of 95.8%. In assay [2], the parasite growth remaining, % of DMSO control (lower = more inhibition) came out at 95.2%. In assay [3], the parasite growth, % of control (lower = inhibition) was 85.6%. Also, the growth, % of control in assay [4] was 94%.

The compound `Cc1c(N)nc([C@H](CC(N)=O)NC[C@@H](N)C(N)=O)nc1C(=O)N[C@H](C(=O)N[C@@H](C)[C@H](O)[C@@H](C)C(=O)N[C@@H](C(=O)NCCc1nc(-c2nc(C(=O)NCCC[S+](C)C)cs2)cs1)[C@@H](C)O)C(O[C@H]1O[C@H](CO)[C@H](O)[C@@H](O)[C@@H]1O[C@H]1O[C@H](CO)[C@@H](O)[C@H](OC(N)=O)[C@H]1O)c1cnc[nH]1` (stereo not given in full) had a parasite growth, % of DMSO control in assay [1] of 11%. For the same compound, in assay [2], the parasite growth remaining, % of DMSO control (lower = more inhibition) is 9.76%. In assay [3], the parasite growth, % of control (lower = inhibition) worked out at 15.5%. This compound also returned a growth, % of control in assay [4] of 68.4%.

The compound `C[C@]12CC[C@H]3[C@@H](CCC4=CC(=O)CC[C@@]43C)[C@H]1CC[C@H]2O` yielded a parasite growth, % of DMSO control in assay [1] of 78.5%. Further, the parasite growth remaining, % of DMSO control (lower = more inhibition) in assay [2] worked out at 90.8%. Further, the parasite growth, % of control (lower = inhibition) in assay [3] came out at 93.2%. Moreover, in assay [4], the growth, % of control came to 86.3%.

Regarding `CN1CC[C@@H](c2c(O)cc(O)c3c(=O)cc(-c4ccccc4Cl)oc23)[C@@H](O)C1`, in assay [5], the max response was 13.4% (inactive).

With `O=S(=O)(CC1CS1)c1ccc(Oc2ccccc2)cc1` (stereo not given), the parasite growth, % of DMSO control in assay [1] was determined as 94.4%. Further, the parasite growth remaining, % of DMSO control (lower = more inhibition) in assay [2] was 104%. The compound also showed a parasite growth, % of control (lower = inhibition) in assay [3] of 73.8%. The compound also yielded a growth, % of control in assay [4] of 106%.

Regarding `C=CCON=C(C[C@H]1O[C@@H]2O[C@]3(C)CC[C@@H]4[C@H](C)CC[C@@H]([C@H]1C)[C@@]24OO3)[C@H]1O[C@@H]2O[C@]3(C)CC[C@H]4[C@H](C)CC[C@@H]([C@@H]1C)[C@@]24OO3`, in assay [5], the Potency is 8.3 nM (active). For the same compound, the remaining parasite growth % (stronger effect = lower value) in assay [6] was -1.46%. For the same compound, the activity, percent of control in assay [7] was 0.0103%. In assay [8], the remaining proliferation (% of control), lower = more inhibition was determined as 0.0213%. In assay [1], this compound gave a parasite growth, % of DMSO control of 21.6%. Moreover, the parasite growth remaining, % of DMSO control (lower = more inhibition) in assay [2] is 7.38%. The compound further gave a parasite growth, % of control (lower = inhibition) in assay [3] of 16.3%. The growth, % of control in assay [4] is 64.2%.

As for `C1=CCOCc2cc(ccc2OCCN2CCCC2)Nc2nccc(n2)-c2cccc(c2)OCC1`, in assay [6], the remaining parasite growth % (stronger effect = lower value) was determined as 105%. The activity, percent of control in assay [7] is 107%. The remaining proliferation (% of control), lower = more inhibition in assay [8] came out at 115%.

On to `O=C1CCC[C@@H]2[C@H]3CCCN4CCC[C@@H](CN12)[C@@H]34`, for which the parasite growth, % of DMSO control in assay [1] was 91.5%. The parasite growth remaining, % of DMSO control (lower = more inhibition) in assay [2] is 97.9%. Also, in assay [3], the parasite growth, % of control (lower = inhibition) was determined as 95.1%. This compound returned a growth, % of control in assay [4] of 96.2%.

Consider `Cc1[nH]nc2ccc(-c3cncc(OC[C@@H](N)Cc4c[nH]c5ccccc45)c3)cc12`, for which, in assay [1], the parasite growth, % of DMSO control stood at 18.3%. Also, the parasite growth remaining, % of DMSO control (lower = more inhibition) in assay [2] was 47.9%. In assay [3], this compound registered a parasite growth, % of control (lower = inhibition) of 20.1%. The compound further gave a growth, % of control in assay [4] of 8.77%.

`CSCC[C@@H](NC(=O)[C@@H](Cc1ccccc1)NC(=O)CNC(=O)CNC(=O)[C@@H](N)Cc1ccc(O)cc1)C(=O)O` showed a parasite growth, % of DMSO control in assay [1] of 92.2%. Also, the parasite growth remaining, % of DMSO control (lower = more inhibition) in assay [2] was 49.8%. This compound also registered a parasite growth, % of control (lower = inhibition) in assay [3] of 89.9%. Moreover, the growth, % of control in assay [4] was 99.5%.

As to `CCNC(=O)CC1N=C(c2ccc(Cl)cc2)c2cc(OC)ccc2-n2c(C)nnc21` (stereo not given), in assay [1], the parasite growth, % of DMSO control is 26.1%. Moreover, in assay [2], the parasite growth remaining, % of DMSO control (lower = more inhibition) stood at 93.8%. In assay [3], this compound displayed a parasite growth, % of control (lower = inhibition) of 70.5%. The growth, % of control in assay [4] was determined as 42.1%.

For the compound `CC(O)=C(C#N)C(=O)Nc1cc(Br)ccc1Br`, the parasite growth, % of DMSO control in assay [1] stood at 80.7%. Also, the parasite growth remaining, % of DMSO control (lower = more inhibition) in assay [2] came to 97%. For the same compound, the parasite growth, % of control (lower = inhibition) in assay [3] worked out at 78.2%. For the same compound, the growth, % of control in assay [4] was 93.7%.

For `CCNC(=O)C[C@@H]1N=C(c2ccc(Cl)cc2)c2cc(OC)ccc2-n2c(C)nnc21`, the parasite growth, % of DMSO control in assay [1] is 76.4%. Moreover, the parasite growth remaining, % of DMSO control (lower = more inhibition) in assay [2] was determined as 106%. Moreover, in assay [3], the parasite growth, % of control (lower = inhibition) was 99.1%. In addition, the growth, % of control in assay [4] came to 94.6%.

The compound `C=C1C[C@H]2[C@H]3CCC(=O)[C@@]3(C)CC[C@@H]2[C@@]2(C)C=CC(=O)C=C12` returned a parasite growth, % of DMSO control in assay [1] of 51.5%. Further, the parasite growth remaining, % of DMSO control (lower = more inhibition) in assay [2] was 90.6%. Besides, the parasite growth, % of control (lower = inhibition) in assay [3] is 50.5%. This compound also registered a growth, % of control in assay [4] of 29%.

Values taken from PubChem BioAssay (NCATS).
